PubChem BioAssay (NCI)
About 83,000 compounds went through this panel and 20% of them were active in at least one assay; those are over-represented in the sample as a whole.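 Each cell line was grown in a 96-well plate and treated with one concentration of compound for 48 hours. Values below 10 were considered active.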 Active and inactive are the calls of the source.

What was measured:
Assay in all cases: NCI-60 one-dose screen, 48 h (100 = growth as untreated, 0 = no growth, -100 = all killed)
Details in all cases: 10 µM unless noted
[1] = test system: DU-145 prostate
[2] = test system: K-562 leukemia
[3] = test system: MALME-3M melanoma
[4] = test system: MDA-MB-231 breast
[5] = test system: RXF 393 renal
[6] = test system: SF-268 CNS
[7] = test system: SF-295 CNS
[8] = test system: SF-539 CNS
[9] = test system: UACC-257 melanoma
[10] = test system: M14 melanoma
[11] = test system: HCT-15 colon
[12] = test system: SNB-75 CNS
[13] = test system: SNB-19 CNS
[14] = test system: U251 CNS
[15] = test system: PC-3 prostate
[16] = test system: SK-MEL-5 melanoma
[17] = test system: UACC-62 melanoma
[18] = test system: LOX IMVI melanoma
[19] = test system: SK-MEL-28 melanoma
[20] = test system: HT29 colon

Measured: growth

CCN(CC)CCN1C(=O)c2cccc3c(/C=C/CN4C(=O)c5cccc6cccc(c56)C4=O)ccc(c23)C1=O
inactive: [1] 106% | [2] 19.7% | [3] 91.9% | [4] 95.5% | [5] 74.2% | [6] 93.5% | [7] 108% | [8] 92.5% | [9] 109% | [10] 105% | [11] 95.8% | [12] 91.2% | [13] 96% | [14] 105% | [15] 86.6% | [16] 94.3% | [17] 99.8% | [18] 96.6% | [19] 109%

Oc1c(CN2CCOCC2)cc(COCc2ccccc2)c2cccnc12
inactive: [1] 38% | [2] 14.8% | [3] 21.2% | [4] 43.1% | [5] 58.5% | [6] 23.7% | [7] 30.8% | [10] 12% | [11] 20.5% | [20] 88.2% | [14] 11% | [15] 31.4% | [18] 12.5% | [19] 36.3%
active: [8] 4.65% | [9] -9.19% | [16] -12.3% | [17] -25.7%

COc1ccc2c(c1)c(/C(O)=C1\COC(=O)C1=O)cn2Cc1ccc(F)cc1
inactive: [1] 139% | [2] 86.6% | [3] 106% | [4] 94.1% | [5] 104% | [6] 103% | [7] 93.3% | [8] 102% | [9] 95.8% | [10] 116% | [11] 87.8% | [13] 100% | [14] 101% | [15] 89.7% | [16] 97.9% | [17] 88.9% | [18] 100% | [19] 105%

C=C1C(=O)O[C@H]2[C@H]1CC/C(COC(=O)c1cc3cc(Cl)ccc3[nH]1)=C\CC[C@@]1(C)O[C@@H]21
active: [1] -96.1% | [2] -21.1% | [3] -76.9% | [4] -77.8% | [5] -88.7% | [6] -88.3% | [8] -90.4% | [9] -76.3% | [10] -56.9% | [11] -61.1% | [12] -97.3% | [14] -88.8% | [15] -56.3% | [16] -88.6% | [17] -78.7% | [18] -93.2% | [19] -83.3%
inactive: [7] 39.2% | [13] 12.6%

CC1C(/C=N/NC(N)=S)C(C#N)(C#N)C1(C#N)C#N (configuration not stated)
inactive: [1] 96.8% | [2] 84.1% | [3] 103% | [4] 106% | [5] 106% | [6] 91.4% | [7] 107% | [8] 111% | [9] 96.3% | [10] 102% | [11] 109% | [12] 92.7% | [13] 101% | [14] 102% | [15] 92.9% | [16] 104% | [17] 96.9% | [18] 109% | [19] 116%

COc1ccc(/C(C)=C(\c2ccc(Cl)cc2)c2ccc(OCCN3CCCCC3)cc2)cc1
inactive: [1] 78.8% | [3] 35.1% | [4] 45.7% | [5] 33.5% | [6] 59.2% | [8] 43.9% | [12] 89.1% | [13] 62.8% | [14] 36.4% | [15] 41% | [17] 33.4% | [19] 20.1%
active: [2] 3.68% | [7] 7.09% | [9] 1.77% | [10] 4.01% | [11] 9.98% | [16] -39% | [18] 3.11%

C#CCNC(=O)[C@]1(C)CCC[C@@]2(C)[C@H]1CC=C1C=C(C(C)C)CC[C@@H]12
inactive: [1] 103% | [2] 121% | [3] 97.5% | [4] 96.3% | [5] 120% | [6] 89.3% | [7] 91.6% | [8] 108% | [9] 110% | [10] 98.6% | [11] 94.8% | [12] 86.5% | [13] 101% | [14] 106% | [15] 95.4% | [16] 102% | [17] 92.1% | [18] 96.8% | [19] 111%

CN(C)CCCC1(c2ccc(F)cc2)OCc2cc(-c3ccc4cc[nH]c4c3)ccc21 (configuration not stated)
active: [2] -20.1% | [10] -56.8% | [18] -83.4%
inactive: [1] 35.7% | [3] 11% | [4] 16% | [5] 45.8% | [6] 54% | [7] 74.5% | [8] 67.8% | [9] 79.1% | [11] 25.8% | [13] 69.2% | [14] 17.5% | [15] 43.5% | [16] 56.6% | [17] 56.9% | [19] 64.1%

CC(=O)OC(c1ccccc1)C1CCOC1=O (configuration not stated)
inactive: [1] 115% | [2] 108% | [3] 107% | [4] 103% | [5] 101% | [6] 110% | [7] 94.6% | [8] 101% | [9] 102% | [10] 99.9% | [11] 97.1% | [12] 79.2% | [13] 109% | [14] 99.1% | [15] 100% | [16] 102% | [17] 87.2% | [18] 96.7% | [19] 113%

COc1ccc(/C=C/C(=O)c2cc(OC)c(OC)c(OC)c2)cc1OCC(=O)Nc1nc2ccc(OC(F)(F)F)cc2s1
inactive: [3] 26.8% | [9] 68.6% | [11] 11.7% | [13] 12.9% | [15] 33.4% | [17] 60% | [19] 36.4%
active: [1] -30.3% | [2] 5.93% | [4] -16.1% | [5] -29.7% | [6] 9.91% | [7] 0.996% | [8] -58.4% | [10] 1.09% | [12] -33.1% | [14] -45.9% | [16] 2.06% | [18] -22.9%

Fc1cc(Nc2ccc3c(OCCCN4CCOCC4)cccc3n2)ccc1Cl
active: [2] -34.8% | [4] -18.9% | [5] 1.26% | [7] -46.2% | [10] -31.1% | [11] -13.4% | [17] -31.7% | [18] -78.7% | [19] -35.8%
inactive: [1] 48.1% | [3] 21.4% | [6] 48.5% | [8] 15.7% | [9] 75.9% | [12] 37.3% | [13] 17.8% | [14] 14.4% | [15] 30.6% | [16] 63.6%

COc1cc(NC(=O)c2cncnc2Nc2ccc3c(ccn3Cc3ccccn3)c2)cc(OC)c1
inactive: [1] 65.4% | [2] 17.1% | [3] 44.7% | [4] 50.6% | [5] 42% | [6] 63.1% | [7] 35% | [8] 48.2% | [9] 68% | [10] 36.5% | [11] 30.7% | [13] 58.3% | [14] 45.9% | [15] 38.2% | [16] 35.4% | [17] 58.1% | [18] 39.9% | [19] 63.8%
active: [12] -3.17%

COC(=O)N1CC(Oc2ccccn2)C2CC1c1ccccc1O2 (configuration not stated)
inactive: [1] 115% | [2] 114% | [3] 104% | [4] 89.7% | [5] 95.1% | [6] 102% | [7] 104% | [8] 99.4% | [9] 88% | [10] 102% | [11] 98.8% | [12] 98.7% | [13] 94.5% | [14] 104% | [15] 94.4% | [16] 99.4% | [17] 89.5% | [18] 96.8% | [19] 94.8%

O=C(NCc1cccc(CNC(=O)Nc2nc3ccccc3[nH]2)c1)Nc1nc2ccccc2[nH]1
active: [1] -32.6% | [2] 0.347% | [3] -74.2% | [4] -66.6% | [6] 0.441% | [7] 5.41% | [9] -54.1% | [10] -77.4% | [12] -42.2% | [13] 9.35% | [14] -77.9% | [15] -59.8% | [16] -46.5% | [17] -15.9% | [18] -20.4% | [19] -76.9%
inactive: [5] 43.1% | [8] 27.5% | [11] 69.5%

COc1ccc(-c2n[nH]c(=O)c3nc(NC(=S)Nc4ccc(Oc5ccccc5)cc4)sc23)cc1
inactive: [1] 102% | [2] 89.3% | [3] 110% | [4] 84% | [5] 104% | [6] 102% | [7] 102% | [8] 105% | [9] 79.7% | [10] 88.9% | [11] 103% | [12] 80.8% | [13] 101% | [14] 83.3% | [15] 83.8% | [16] 99.9% | [17] 95.2% | [18] 104% | [19] 104%
